# From PubChem BioAssay
# The list is not random: actives were taken first. Their share in the collection is about 3.3%.
# Bim-Mcl-1 = inhibitors of Bim-Mcl-1 interaction, human | Q07820 | Bead-based flow cytometry, Bim peptide-Mcl-1 binding | inhibition, % at 10 µM | AID 1009 | actives 0.1% (n = 190,000); in the data active means inhibition above about 40%;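 further: 0% = no compound tracer wells and 100% = peptide blocker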
# 14-3-3 Bad inh = disrupts binding of bovine 14-3-3 zeta to phospho-Bad peptide; inhibition, % at 21.7 µM; actives 0.71% (n = 220,000); AID 781; P63103; TR-FRET 14-3-3zeta/Dy647-pBad peptide displacement, 1 h;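 active means inhibition above about 70%, limit read from the data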;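 further: 0% = full 14-3-3 plus peptide FRET controls and 100% = background without 14-3-3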
# p47phox inh = blocks human p47phox regulatory protein of NADPH oxidases; inhibition, % at 24.7 µM; p47phox/p22phox peptide binding, fluorescence polarization, 2 h; P14598; actives 0.53% (n = 220,000);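 further: 0% = p47phox with labelled peptide and 100% = labelled peptide alone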
# Mcl1-Noxa inh = Mcl-1/Noxa interaction inhibition; TR-FRET Mcl-1/Noxa peptide binding, 2 h; inhibition, % at 21.7 µM; actives 1.5% (n = 220,000); AID 1022;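 active means compounds that cut the protein-peptide binding signal by more than 50% relative to plate controls in a single-dose test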;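 further: His-tagged Mcl-1 with rhodamine Noxa BH3 peptide and terbium anti-His antibody; 0% = Mcl-1 plus Noxa peptide wells and 100% = peptide-only wells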
# Mcl1-Bid inh = Mcl-1/Bid interaction inhibition. inhibition, % at 21.7 µM. AID 1021. TR-FRET Mcl-1/Bid-Dy647 peptide binding, 1536-well. actives 0.97% (n = 220,000). Q07820;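 active means compounds that cut the binding signal by more than half at the single screening dose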;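 further: His-tagged Mcl-1 with europium anti-His antibody binding Bid BH3 peptide; 0% = Mcl-1 plus peptide wells and 100% = peptide-only wells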
# eIF4E-4G inh = inhibitors of eIF4E and eIF4G interaction in translation initiation. P63073+Q04637. TR-FRET eIF4E-eIF4GI(517-606) binding, 2 h. inhibition, % at 21.7 µM. actives 0.37% (n = 220,000). AID 782;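 further: 0% = full FRET control wells and 100% = background wells lacking eIF4GI fragment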
# Numbers without * were called inactive; · = no result shown; [ ] = another dose, or the depositor's remark.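 How the source made its calls, unless noted: active means inhibition above about 30% (limit read from the data); inactive means the rest.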
SMILES,Bim-Mcl-1,14-3-3 Bad inh,p47phox inh,Mcl1-Noxa inh,Mcl1-Bid inh,eIF4E-4G inh
Cc1cc(C)cc(-n2cccc2/C=C2/C(=N)N3C(=NC2=O)SN=C3S(C)(=O)=O)c1,3,-2,-115,34,-12,13
Nc1scc2c(C(=O)N/N=C/c3ccc(Cl)cc3)nn(-c3ccccc3)c(=O)c12,1,-3,-12,94*,4,-6
O=C(/C=C/c1ccco1)Nc1ccc2nn(-c3ccccc3)nc2c1,-5,11,-10,78*,-46,1
O=C(Nc1nnc(SCc2c(Cl)cccc2Cl)s1)c1ccc2ncsc2c1,-4,93*,1,-59,0,18
O=C(O)C1CC(c2ccccc2F)=NO1 (centres undefined),1,11,-9,12,-12,48*
COc1ccc(-c2noc(CSc3nc(-c4ccccc4)cc(=O)[nH]3)n2)cc1,-5,69,-7,-9,-12,-55
COc1cc(NC(=O)c2ccccc2Cl)c(OC)cc1NC(=O)CN1CCCCC1,-1,-8,-6,-10,-28,1
CS(=O)(=O)C1=NSC2=NC(=O)/C(=C\c3ccc(-c4ccccc4)o3)C(=N)N21,0,-14,-30,14,-13,5
O=C(COc1cccnc1[N+](=O)[O-])NCc1cccs1,-5,-11,-1,0,-9,3
CC(=O)NC(Cc1c[nH]c2ccccc12)C(=O)N/N=C/c1ccccc1 (centres undefined),-5,-9,-8,4,-28,2
Cc1ccsc1/C=C/C1=Cc2c(sc(NC(=O)CSc3n[nH]c(N)n3)c2C#N)C(C)(C)C1,3,-1,21,89*,-25,-6
O=C1CCCC(O)=C1N=Nc1ccc(C(=O)O)cc1,·,51,32*,54*,-48,3
Cc1cc(OCC(=O)Nc2nnc(C3CC3)s2)ccc1[N+](=O)[O-],0,-13,0,-2,-5,3
O=c1oc2ccccc2c(Cl)c1CN1CCCCC1,1,8,4,1,3,10
N#Cc1c(NC(=O)CSc2nc3c(c(C(F)(F)F)n2)CCc2ccccc2-3)sc2c1CCCC2,0,5,-29,6,-14,-1
CN(CC(=O)Nc1ccc(N2CCOCC2)cc1)Cc1cc(=O)n2ccsc2n1,0,-7,-2,7,-43,-1
O=C(NC1=C(NC2CCS(=O)(=O)C2)C(=O)c2ccccc2C1=O)c1ccccc1 (centres undefined),9,-8,10,70*,-50,8
COc1ccc(Cl)cc1NC(=O)CN(C1CCCCC1)S(C)(=O)=O,-1,1,18,68*,33,-1
COc1ccc(C2c3cc(OC)c(OC)cc3CCN2S(C)(=O)=O)cc1OC (centres undefined),0,1,-10,1,-6,42*
COc1ccc(NC(=O)C(Cl)=C(Cl)Cl)cn1,3,-2,-8,16,6,2
Cc1noc2ncnc(SCc3ccc(C(F)(F)F)cc3)c12,·,3,-4,11,69*,-3
COc1ccc(N=c2oc3c(OC)cccc3cc2C(=O)NCc2ccco2)c(OC)c1,1,17,5,27,65*,-28
O=c1oc2c(-c3cccc(F)c3)cc(O)cc2s1,1,-9,-10,20,-24,-7
CCOc1c(Cl)cc(CNc2ccc(N3CCCC3)cc2)cc1OC,9,-3,6,88*,-19,6
Cc1ccc(Nc2cc(-n3nc(C)cc3C)ncn2)c(C)c1,5,0,8,56*,-14,-6
SMILES,Bim-Mcl-1,14-3-3 Bad inh,p47phox inh,Mcl1-Noxa inh,Mcl1-Bid inh,eIF4E-4G inh
COc1ccccc1/C=C/C(=O)NCC(=O)N/N=C/c1cc(Br)ccc1OC,-3,-1,-7,27,1,-2
O=C(/C=C1\NC2(CCCC2)Cc2ccccc21)C(=O)N/N=C/c1ccc(O)c(O)c1,0,5,-35,89*,-58,7
Cc1cccn2cc(COc3ccc(-c4ccccc4)cc3)nc12,-4,79*,-34,11,-8,2
COC(=O)c1ccccc1NC(=O)c1cc(C2CC2)on1,0,8,-11,17,-15,-1
Cn1c(CSc2nc3ccccc3s2)nnc1SCC(=O)NCc1cccnc1,1,-11,9,-16,94*,0
COc1ccccc1N1C(=O)C2ON(c3ccccc3)C(c3ccc(N(C)C)cc3)C2C1=O (centres undefined),11,3,-48,78*,-6,-3
O=C(CSc1nnc(-c2ccncc2)o1)NCc1ccccc1,-5,-1,-3,-1,-4,6
O=C1NC(=NCc2ccccc2)S/C1=C/c1ccc(O)cc1,-4,-15,-39,14,-20,-5
Cc1snc(SCC(=O)c2ccc([N+](=O)[O-])cc2)c1C#N,-6,2,-1,66*,-34,8
CCCn1ncc(/C=N/O)c1C,·,-2,1,5,-6,3
O=C(CN1C(=O)C2CC=CCC2C1=O)Nc1ccc(S(=O)(=O)N2CCOCC2)cc1 (centres undefined),-2,7,-1,12,-26,1
CCOc1ccccc1-n1nnnc1SCC(=O)O,·,2,-11,18,-9,-9
Cc1oc2c(O)c(O)ccc2c(=O)c1-c1cnn(-c2ccccc2)c1,0,-10,-5,56*,-54,-15
O=C(Cc1ccc(Cl)cc1)NNC(=O)Nc1cccc2ccccc12,0,2,60*,-9,-38,3
O=[N+]([O-])c1ccc(/C=N/n2cnc3ccccc32)s1,0,5,-7,10,-8,-3
Cc1nc(OCC(=O)c2ccc(Cl)cc2)c(C#N)c2c1COC(C)(C)C2,2,20,122*,17,5,-11
O=C(COC(=O)C1CCCCC1)Nc1ccccc1OC(F)F,5,-7,-7,-5,-40,-1
O=C(O)CNC(=O)C12CC3CC(CC(Cl)(C3)C1)C2,-1,-6,5,-4,1,-1
CCN1CCN(CC(=O)Nc2nc3ccc(OC)cc3s2)CC1,-2,79*[fluorescence artefact?],-6,25,35,-1
Cc1ccc(S(=O)(=O)N(C)c2c(C)ccc(S(N)(=O)=O)c2C)cc1,-1,-13,6,3,0,0
CCOc1ccc(C2CC(=O)N(Nc3ccc([N+](=O)[O-])cc3[N+](=O)[O-])C2=O)cc1 (centres undefined),·,1,0,54*,0,8
CCN1CCN(CCNC(=O)c2ccc(/C=C3\Sc4ccccc4N(Cc4ccccc4F)C3=O)cc2)CC1,-2,59,86*,18,-9,30
O=C(Nc1ccc(N2CCOCC2)cc1)C1CC(=O)N(c2ccc(F)cc2)C1 (centres undefined),-1,-10,2,1,-43,5
NC(=O)NC(=O)COC(=O)c1cccc(NS(=O)(=O)/C=C/c2ccccc2)c1,-2,0,-12,2,-6,34*
CC(C)Cc1nnc(NC(=O)Cc2cccs2)s1,2,40,-67,56*,-54,30
